Among the data in PubChem BioAssay AID1963576 (National Center for Advancing Translational Sciences (NCATS), 2024) are Potency values, retold here.

The campaign covered roughly 46,000 compounds. About 60 (0.1%) were called active. A call without a number means that no potency is given here. About 3% were inconclusive and are not listed. The sample holds actives, similar compounds and a random draw of the others, so the mix is not that of the screen. The call rests on the fitted dose curve; in most records, active means well fitted inhibition curve with a large enough effect; inconclusive means small, poorly fitted or top-dose-only effect; inactive means no such curve, though single readings can be large or run the other way.
Potency means the concentration at half of the fitted maximal effect.

A short description of this experiment: Primary qHTS assay for Inhibitors of ovarian cancer metastasis using an organotypic tumor microenvironment (TME) model. Further: nearly all actives have a fitted effect of over 65% in size.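 On Potency: count of GFP cancer cells still attached after washing and fixation.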 The settings on record: SKOV3ip1-GFP adhesion/invasion on 3D omental model, fluorescence; series mostly up to 45.8 µM. From the text: PI: Ernst Lengyel MD., Ph.D. Department of Obstetrics and Gynecology, Section of Gynecologic Oncology University of Chicago Medicine, Chicago, Illinois. The tumor microenvironment (TME) is a key determinant of metastatic efficiency. We performed a quantitative high-throughput screen (qHTS) of diverse medicinal chemistry tractable scaffolds (44,420 compounds) and pharmacologically active small molecules (386 compounds) using a layered organotypic, robust assay representing the ovarian cancer metastatic TME. This 3D model contains primary human mesothelial cells, fibroblasts, and extracellular matrix, to which fluorescently labeled ovarian cancer cells are added. Initially, 100 compounds inhibiting ovarian cancer adhesion/invasion to the 3D model in a dose-dependent manner were identified. Of those, eight compounds were confirmed active in five high-grade serous ovarian cancer cell lines and were further validated in secondary in vitro and in vivo biological assays. […] Specifically, NCGC00117362 and PP-121 inhibited ovarian cancer adhesion, invasion, and proliferation, whereas milciclib inhibited ovarian cancer invasion and proliferation. […] To evaluate the clinical potential of NCGC00117362, structure - activity relationship studies were performed. […] The three compounds identified have promise as therapeutics for prevention and treatment of ovarian cancer metastasis.
PROTOCOL TABLE (as described by Inglese J, Shamu CE and Guy RK. 2007) SEQUENCE No. (e.g., 1, 2, 3, etc.); […] (e.g., Cells, Incubation, Reagent, etc.); VALUE; DESCRIPTION. 1; Cells; 4 uL; primary human omental fibroblast, black, clear bottom, low base, 1536-well Aurora assay plate. 2; Incubation; 48 hr; 37C. 3; Cells; 3 uL; 1,200 SKOV3ip1-GFP cells. 4; Compounds; 23nL; acoustic dispenser. 5; Incubation; 2 hr; room temperature. 6; Incubation; 16 hr; 37C. 7; Wash; 5 uL; 1x PBS. 8; Fixing; 5 uL; 4% paraformaldehyde (PFA). 9; Incubation; 15 min; room temperature 10; Wash, 5 uL; 1x PBS. 11; Detection; Fluorescence, excitation filter 488 nm, emission filter 509 nm. NOTES (numbers refer to Sequence numbers above) 1. For the 1,536-well format, 40 primary human omental fibroblasts and 400 mesothelial cells were seeded with 0.02 µg fibronectin and 0.02 µg collagen type I in 4 µL of growth media (2.3 mm2; Supplementary Fig. S1A). 2. Assay plates were incubated for 48 hours at 37 C. 3. After incubation, 1,200 SKOV3ip1-GFP were seeded in 3 µL of serum-free media (growth media minus FBS) on top of primary human omental cells. 4. Compounds or controls were added to each well immediately after the addition of the cancer cells. Compounds were screened in four doses (0.36-46 µmol/L), and the plates contained the positive control (Tomatine) in eight doses (0.035-75 µmol/L) and DMSO (equal volume controls) 5 - 6. The plates were incubated at room temperature for 2 hours and then at 37 degrees C for 16 hours. 7 - 10. Following incubation, the media were aspirated and each well washed with PBS (5 µL) and then fixed with 4% paraformaldehyde (PFA; 5 µL). After 15 minutes, the PFA solution was aspirated, PBS (5 µL) was added. 11. The number of GFP-labeled cells analyzed using a fluorescent cytometer TTP LabTech Acumen eX3 using 488 nm excitation filter and 509 nm emission filter. Data was normalized to the DMSO treated for negative and Tomatine treated wells for positive control. REFERENCES: Inglese J, Shamu CE and Guy RK, Reporting data from high throughput screening of small molecule libraries, Nature Chemical Biology, 2007, 3(8): 438-441. doi.org/10.1038/nchembio0807-438. Yasgar A, Shinn P, Jadhav A, Auld DS, Michael S, Zheng W, Austin CP, Inglese J and Simeonov A, Compound Management for Quantitative High-Throughput Screening. J. Assoc. Lab. Auto., 2008, 13: 79-89. doi: 10.1016/j.jala.2007.12.004.
Take `CCC(=O)Nc1ccccc1-c1nc2ccccc2n(CC(=O)Nc2ccc(C)c(C)c2)c1=O`: the Potency result was “inactive”. With `Cc1ccc(-c2cc(N)n(Cc3cccc(Cl)c3)n2)cc1` the entry was “inactive”; with `O=c1c(NCc2cccs2)nccn1-c1ccccc1`, “inactive”; with `O=C(CC1Oc2ccc(Cl)cc2NC1=O)NCc1ccccc1` (centres undefined), “inactive”.

As to `Cn1c(C(=O)Nc2cccc(C(F)(F)F)c2)cc2c(=O)n3ccccc3nc21`, the Potency result was “inactive”. In the case of `O=[N+]([O-])c1cc(-c2nc(-c3ccccc3)no2)ccc1NCc1ccco1` it was “inactive”; in that of `O=C(CCc1ccccc1)NCc1ccc2c(c1)CCN2C(=O)c1ccccc1`, “inactive”.

On to `Cc1cccc(OCCCC(=O)Nc2sc3c(c2C(N)=O)CCC(C)C3)c1` (centres undefined), for which the Potency result is “inactive”. `Cc1ccc2cccc(NC(=O)c3cccc4ccccc34)c2n1`: the Potency result was “inactive”. In the case of `CSc1ccc(CCNC(=O)c2cnn(-c3ccccc3)c2-n2cccc2)cc1` it was “inactive”; in that of `COc1ccccc1CNC(=O)C(=O)NCC(c1ccco1)S(=O)(=O)c1ccc(F)cc1` (centres undefined), “inactive”; in that of `CCOC(=O)N1CCc2c(sc3c2C(=O)NC(c2ccccc2F)N3)C1` (centres undefined), “inactive”.

With `O=S(=O)(NCCS(=O)(=O)N1CCN(c2ccccc2)CC1)c1ccc(Cl)cc1`, the Potency result is “inactive”. In the case of `O=C(CCCn1c(=O)c2cccn2c2cccnc21)NCc1ccc(F)cc1` it was “inactive”; in that of `COc1ccc(CCNC(=O)CCCCn2c(=O)c3ccccc3n(Cc3ccccc3C)c2=O)cc1OC`, “inactive”. For the compound `COc1cccc(C(=O)NC2=NC(c3ccc(N(C)C)cc3)CC(=O)N2)c1` (centres undefined), the Potency result is “inactive”. With `Cc1ccc2nc(COc3ccc(NC(=O)COc4ccccc4F)cc3)cc(=O)n2c1` the entry was “inactive”; with `COc1ccc(NC(=O)C(=O)NCc2ccco2)cc1`, “inactive”; with `COc1ccc2c(CNCCc3ccccc3C)c(C(=O)O)n(Cc3ccccc3C)c2c1`, “inactive”. As for `COc1ccc(-c2nc(CN3CCC(C(=O)NCCN(CC(C)C)CC(C)C)CC3)c(C)o2)cc1OC`, the Potency result is “inactive”. With `CCOC(=O)C1CCCN(S(=O)(=O)c2cc(-c3cc(C)no3)ccc2OC)C1` (centres undefined) the entry was “inactive”; with `COc1cc(C=CC(=O)O)ccc1O`, “inactive”.

Consider `CCOc1ccc(NC(=O)c2c(NC(=O)Cc3ccccc3)sc3c2CCCCC3)cc1`, for which the Potency entry is “inactive”.

Regarding `COc1cc(Cl)cn2c(-c3cccc(NC4CNC4)n3)cnc12`, the Potency result is “inactive”. With `COc1ccc(NC(=O)c2cnc(Nc3ccc(C)c(Cl)c3)c3ccccc23)cc1OC` the entry was “inactive”. As to `Cc1ccc(NC(=O)Cn2cnc3nc4c(cc3c2=O)CCCC4)cc1Cl`, the Potency entry is “inactive”. In the case of `O=C(c1ccc(C(F)(F)F)cc1)N1CCC(c2nc(-c3ccc(S(=O)(=O)N4CCCC4)cc3)no2)CC1` it was “inactive”; in that of `COc1ccc2c(C)c(CCC(=O)NCc3ccc(OC)c(OC)c3)c(=O)oc2c1`, “inactive”. In the case of `CCCOc1ccc(NC(=O)CC2C(=O)N(c3ccccc3)C(=O)N2Cc2ccco2)cc1` (centres undefined) it was “inactive”; in that of `Cc1ccc(C)c(N2CCN(C(=O)CCc3c(C)nc4c(c3C)c(=O)n(C)c(=O)n4C)CC2)c1`, “inactive”; in that of `CN1CCN(c2oc(-c3ccc(COc4ccc(Cl)cc4)o3)nc2C#N)CC1`, “inactive”. As for `CCN(CC)CCCCNc1ncc2c(n1)N(C)C(=O)N(c1c(Cl)c(OC)cc(OC)c1Cl)C2`, the Potency entry was “inactive”. Turning to `CC1=C(C(=O)OCc2ccc(C)cc2)C(c2ccccc2Cl)CC(=O)N1` (centres undefined), the Potency entry is “inactive”.

Turning to `Cc1ccc2c(c1)N(C(=O)Nc1ccc(Br)cc1F)CCO2`, the Potency entry was “inactive”. In the case of `CC=C(C(=CC)c1ccc(O)cc1)c1ccc(O)cc1` it was “inactive”; in that of `CCN1C(=O)c2ccccc2S(=O)c2ccc(C(=O)NCc3ccc(F)cc3)cc21` (centres undefined), “inactive”. With `O=C(NCCC1=CCCCC1)c1ccc2c(c1)N(Cc1ccccc1F)C(=O)c1ccccc1S2(=O)=O` the entry was “inactive”; with `O=C(Nc1c(-c2ccc(F)cc2)nc2ccccn12)c1cccc(F)c1`, “inactive”; with `O=C(CSCc1cnn(-c2ccccc2)c1-n1cccc1)NCc1ccccc1Br`, “inactive”. As for `Cc1cc(O)c(C(c2ccccc2)N2CCN(c3ccccc3F)CC2)c(=O)n1Cc1ccco1` (centres undefined), the Potency result was “inactive”.

Take `CCOC(=O)CN1C(C(=O)c2ccccc2)=C(OC(=O)C(C)(C)C)c2ccccc2S1(=O)=O`: the Potency result is “inactive”. With `Cc1cccc(NC(=O)c2nnn(CC(=O)Nc3ccc(C(C)C)cc3)c2N)c1C` the entry was “inactive”. In the case of `COc1ccc(NC(C)=O)cc1NC(=O)CN1CCN(c2ccc(F)cc2)CC1`, the Potency result was “inactive”.

As to `CSc1oc(-c2cccs2)nc1S(=O)(=O)c1ccc(Br)cc1`, the Potency result was “inactive”.

In the case of `COc1ccc2c(c1)CCc1c(C(=O)Nc3cc(C)ccc3O)noc1-2`, the Potency result was “inactive”. Regarding `COc1ccc(-c2cn3c(C)c(C(=O)Nc4cc(C)cc(C)c4)sc3n2)cc1`, the Potency was 8.91 µM (active). In the case of `CNc1ccc(-c2nc(-c3ccco3)no2)cc1[N+](=O)[O-]` it was “inactive”.

As to `CCOc1ccc(-c2nonc2NC(=O)c2oc3ccc(C)cc3c2C)cc1OCC`, the Potency entry was “inactive”.

Consider `CSc1ncc(Cl)c(C(=O)Nc2ccc(S(=O)(=O)N3CCCC(C)C3)cc2)n1` (centres undefined), for which the Potency entry was “inactive”.
